For 6 compounds, outcome and AC50 results are on record in PubChem BioAssay (EPA / NIEHS).

Assay [1] has as its target Glucocorticoid receptor (Homo sapiens) (UniProt P04150). Kind of assay: ATG_GR_TRANS: Attagene TRANS-FACTORIAL HepG2 Assay for human Glucocorticoid Receptor (GR) (AID 2282978; active = hit-call score of the fitted dose curve at least 0.9, where 1 is the maximum;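 also: activators score as hits since higher reporter transcript over DMSO is fitted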). The note with it: HepG2 Attagene TRANS GR reporter, mRNA transcription. The essentials: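 HepG2 cells transiently transfected with GAL4-UAS reporter units and exogenous GR-Gal4 chimera, dosed 24 h. Reporter mRNA by RT-PCR, FAM labeling, HpaI digest and capillary electrophoresis; gain-of-signal fit versus DMSO.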

The target in assay [2] is Bile acid receptor (Homo sapiens) (UniProt Q96RI1). Kind of assay: ATG_FXR_TRANS: Attagene TRANS-FACTORIAL HepG2 Assay for Farnesoid X Receptor (FXR) (AID 2282979; active = hit-call score of the fitted dose curve at least 0.9, where 1 is the maximum;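 also: hits raise reporter mRNA above DMSO so AC50 marks FXR activation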). The conditions noted are these: HepG2 Attagene TRANS FXR-GAL4 reporter transcription. The essentials: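 Chimeric FXR-GAL4 activity in transiently transfected human HepG2 liver cells is scored as induction of reporter mRNA after 24 h of dosing. Detection uses RT-PCR with fluorescent labelling and capillary electrophoresis, with DMSO serving as baseline.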

Assay [3] deals with Oxysterols receptor LXR-alpha (Homo sapiens) (UniProt Q13133). Kind of assay: ATG_LXRa_TRANS: Attagene TRANS-FACTORIAL HepG2 Assay for human Liver X Receptor alpha (LXRa) (AID 2282980; active = hit-call score of the fitted dose curve at least 0.9, where 1 is the maximum). The note with it: HepG2 Attagene TRANS reporter, LXRa transactivation. The essentials: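 Transient HepG2 transfectants, 24 h dosing, RT-PCR/CE mRNA reporter quantitation; gain-of-signal vs DMSO.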

Assay [4] concerns the target Oxysterols receptor LXR-beta (Homo sapiens) (UniProt P55055). Kind of assay: ATG_LXRb_TRANS: Attagene TRANS-FACTORIAL HepG2 Assay for human Liver X Receptor beta (LXRb) (AID 2282981; active = hit-call score of the fitted dose curve at least 0.9, where 1 is the maximum). The conditions noted are these: HepG2 Attagene TRANS GAL4-LXRb reporter, mRNA. The essentials: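 Gain-of-signal mRNA reporter endpoint, DMSO as negative control. Transiently transfected HepG2 cells carrying the NR-Gal4 chimera and GAL4-UAS reporter units were treated 24 h; transcripts quantified by RT-PCR and capillary electrophoresis fluorescence.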

The target in assay [5] is Transcriptional activator Myb (Homo sapiens) (UniProt P10242). Kind of assay: ATG_Myb_CIS: Attagene CIS-FACTORIAL HepG2 Assay for human Myeloblastosis (Myb) Proto-Oncogene Transcription Factor (AID 2282986). The conditions noted are these: HepG2 Attagene CIS-FACTORIAL Myb reporter transcription; actives raise or lower the signal. The essentials:
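Transiently transfected HepG2 cells carrying a multiplexed cis-promoter reporter set report endogenous Myb activity after 24 h compound exposure. Reporter mRNA is read by RT-PCR with capillary electrophoresis of fluorescent products, fitted bidirectionally against DMSO.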

In assay [6] the target is Nuclear respiratory factor 1 (Homo sapiens) (UniProt Q16656). Kind of assay: ATG_NRF1_CIS: Attagene CIS-FACTORIAL HepG2 Assay for human Nuclear Respiratory Factor 1 (NRF1) Orphan Gene (AID 2282987). The conditions noted are these: HepG2 NRF1 cis-element reporter, Attagene multiplex; actives raise or lower the signal. The essentials:
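HepG2 cells transiently transfected with multiple cis-regulated reporter units, exposed 24 h. Reporter mRNAs measured by RT-PCR, fluorescent labelling, HpaI digestion and capillary electrophoresis; bidirectional fitting against DMSO.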

Assay [7] in a line: ATG_NFI_CIS: Attagene CIS-FACTORIAL HepG2 Assay for human Nuclear Factor I (NFI) (AID 2282989). The conditions noted are these: HepG2 cis-regulatory reporter, NFI response element transcription; actives raise or lower the signal. The essentials: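 Read-out: reporter mRNA via RT-PCR plus capillary electrophoresis with fluorescence detection. Transiently transfected HepG2 (endogenous TF activity on cis promoters), 24 h compound exposure; gain or loss of signal fitted against DMSO.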

In assay [8] the target is Myc proto-oncogene protein (Homo sapiens) (UniProt P01106). Kind of assay: ATG_Myc_CIS: Attagene CIS-FACTORIAL HepG2 Assay for human Myelocytomatosis (Myc) Proto-Oncogene Transcription Factor (AID 2282990). The note with it: HepG2, Attagene cis-reporter transcription factor activity; actives raise or lower the signal. The gist of the method:
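Read-out: fluorescent reporter mRNA fragments resolved by capillary electrophoresis after RT-PCR. Human HepG2 liver cells carried transfected cis-element reporter units and were dosed for 24 h. Gain or loss of signal fitted relative to DMSO baseline.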

The nature of assay [9]: ATG_NF_kB_CIS: Attagene CIS-FACTORIAL HepG2 Assay for human Nuclear Factor Kappa B (NF-kB) (AID 2282991). The conditions noted are these: HepG2 Attagene cis-factorial NF-kB reporter mRNA; actives raise or lower the signal. The gist of the method:
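HepG2 cells transfected with cis-promoter-driven reporter units, so endogenous transcription factor activity is measured. Reporter mRNA quantified 24 h after dosing by RT-PCR and capillary electrophoresis, with bidirectional fitting against DMSO.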

The nature of assay [10]: ATG_NRF2_ARE_CIS: Attagene CIS-FACTORIAL HepG2 Assay for human Nuclear Factor Erythroid 2 Related Factor 2 (NFR2) response to Antioxidant Response Elements (ARE) (AID 2282992).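 As to AC50: reporter mRNA level measured by RT-PCR and capillary electrophoresis fluorescence.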 The conditions noted are these: HepG2 Attagene ARE/NRF2 reporter, transcription factor activity; actives raise or lower the signal. The essentials: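 Cis-factorial assay: transfected HepG2 reporter library, 24 h dosing, mRNA readout via RT-PCR/CE; DMSO-referenced bidirectional analysis.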

Assay [11] deals with Cellular tumor antigen p53 (Homo sapiens) (UniProt P04637). Kind of assay: ATG_p53_CIS: Attagene CIS-FACTORIAL HepG2 Assay for human p53 Transcription Factor (AID 2282994). The conditions noted are these: HepG2 p53 cis-element reporter, Attagene mRNA; actives raise or lower the signal. The essentials: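 Using HepG2 hepatoma cells carrying cis-acting multiplexed reporters, mRNA induction is detected after a 24 h exposure. Gain- and loss-of-signal responses are fitted relative to DMSO-treated cells.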

The nature of assay [12]: ATG_M_32_TRANS: Attagene TRANS-FACTORIAL HepG2 Assay for M32 Transcription Factor (Internal Marker) (AID 2282984; active = hit-call score of the fitted dose curve at least 0.9, where 1 is the maximum;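 also: transcript level of a background control reporter unit measured by RT-PCR and capillary electrophoresis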). The conditions noted are these: HepG2 Attagene TRANS M32 internal marker reporter. The essentials: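 Capillary electrophoresis of 6-FAM-labelled reporter fragments gives the signal; data fitted for gain over DMSO negative control. Source: HepG2 cells bearing transient multiple reporter transcription units, 24 h exposure.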

The target in assay [13] is Nuclear receptor subfamily 4 group A member 2 (Homo sapiens) (UniProt P43354). Kind of assay: ATG_NURR1_TRANS: Attagene TRANS-FACTORIAL HepG2 Assay for human Nuclear Receptor Related Protein 1 (NURR1) (AID 2282985; active = hit-call score of the fitted dose curve at least 0.9, where 1 is the maximum). The note with it: HepG2 Attagene TRANS reporter, mRNA readout. The essentials:
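HepG2 / transient MRTU transfection / 24 h compound exposure / RT-PCR + CE fluorescence of reporter mRNA / gain-of-signal vs DMSO.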

A short description of assay [14]: ATG_Oct_MLP_CIS: Attagene CIS-FACTORIAL HepG2 Assay for human Octamer-Binding Transcription Factor (Oct) (AID 2282993). The note with it: HepG2 Attagene cis-factorial Oct reporter, mRNA; actives raise or lower the signal. The gist of the method:
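Read-out: reporter mRNA via RT-PCR plus capillary electrophoresis of 6-FAM-labelled fragments. Transiently transfected HepG2, 24 h exposure, endogenous TF activity on cis elements. Gain or loss of signal fitted relative to DMSO.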

Assay [15] is described as follows: ATG_M_06_TRANS: Attagene TRANS-FACTORIAL HepG2 Assay for M06 Transcription Factor (Internal Marker) (AID 2282983; active = hit-call score of the fitted dose curve at least 0.9, where 1 is the maximum). The conditions noted are these: HepG2 Attagene TRANS M06 internal marker reporter. The essentials:
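Measured by capillary electrophoresis of fluorescently labelled RT-PCR products, this endpoint reflects reporter mRNA in HepG2 cells harbouring exogenous NR-GAL4 reporter constructs after 24 h exposure, with DMSO as baseline.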

Assay [16] in a line: BSK_3C_TissueFactor: BioMAP Diversity Plus: 3C Assay for Tissue Factor Biomarker Activity (AID 2282997). The note with it: BioMAP 3C HUVEC, tissue factor biomarker readout; actives raise or lower the signal. The gist of the method:
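Values derive from bidirectional curve fitting against DMSO of Tissue Factor ELISA signals, taken 24 h after dosing primary human umbilical vein endothelial cells.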

Assay [17] can be described thus: BSK_3C_uPAR: BioMAP Diversity Plus: 3C Assay for Urokinase-type plasminogen activator receptor (uPAR) Biomarker Activity (AID 2282998). The conditions noted are these: BioMAP 3C HUVEC, uPAR biomarker ELISA; actives raise or lower the signal. The essentials:
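HUVEC primary cells; 24 h post-dose; uPAR by ELISA; gain or loss of signal fitted bidirectionally vs DMSO baseline.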

A short description of assay [18]: BSK_3C_VCAM1: BioMAP Diversity Plus: 3C Assay for Vascular cell adhesion molecule 1 (VCAM1) Biomarker Activity (AID 2282999). The note with it: BioMAP 3C HUVEC, VCAM1 ELISA, cytokine-stimulated; actives raise or lower the signal. The essentials:
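Human umbilical vein endothelial cells (3C system), biomarker read by ELISA 24 h after dosing; bidirectional fit against DMSO baseline. Cytotoxicity tracked by SRB total-protein staining in parallel cultures at biomarker time.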
For orientation: An ELISA detects its analyte on a solid surface through an enzyme-linked reagent.

Results filed as inconclusive are left out. The source made the active and inactive calls. The calls were made as follows, unless noted: active = hit-call score of the fitted dose curve at least 0.9, where 1 is the maximum; inactive = score below 0.9.

Chain of Transcriptional activator Myb (Homo sapiens) (P10242 whole entry, looked up): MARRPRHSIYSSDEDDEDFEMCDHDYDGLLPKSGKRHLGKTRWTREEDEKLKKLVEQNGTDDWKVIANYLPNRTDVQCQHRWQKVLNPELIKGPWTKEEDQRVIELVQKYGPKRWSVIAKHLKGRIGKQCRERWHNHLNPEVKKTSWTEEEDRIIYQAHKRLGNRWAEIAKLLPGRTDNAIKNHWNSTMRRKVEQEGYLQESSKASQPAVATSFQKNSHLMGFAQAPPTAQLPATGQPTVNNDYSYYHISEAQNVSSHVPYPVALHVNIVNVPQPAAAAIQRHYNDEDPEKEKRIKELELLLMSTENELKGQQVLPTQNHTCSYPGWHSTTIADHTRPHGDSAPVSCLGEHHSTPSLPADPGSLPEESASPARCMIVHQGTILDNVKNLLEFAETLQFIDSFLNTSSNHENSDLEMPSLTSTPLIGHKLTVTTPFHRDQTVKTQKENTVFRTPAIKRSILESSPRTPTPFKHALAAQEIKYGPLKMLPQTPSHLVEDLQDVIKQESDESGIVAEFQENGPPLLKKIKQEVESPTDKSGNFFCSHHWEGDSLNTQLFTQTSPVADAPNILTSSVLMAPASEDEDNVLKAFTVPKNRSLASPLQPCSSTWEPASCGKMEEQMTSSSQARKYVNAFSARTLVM
Chain of Myc proto-oncogene protein (Homo sapiens) (P01106 whole entry, looked up, the tested form may be a part): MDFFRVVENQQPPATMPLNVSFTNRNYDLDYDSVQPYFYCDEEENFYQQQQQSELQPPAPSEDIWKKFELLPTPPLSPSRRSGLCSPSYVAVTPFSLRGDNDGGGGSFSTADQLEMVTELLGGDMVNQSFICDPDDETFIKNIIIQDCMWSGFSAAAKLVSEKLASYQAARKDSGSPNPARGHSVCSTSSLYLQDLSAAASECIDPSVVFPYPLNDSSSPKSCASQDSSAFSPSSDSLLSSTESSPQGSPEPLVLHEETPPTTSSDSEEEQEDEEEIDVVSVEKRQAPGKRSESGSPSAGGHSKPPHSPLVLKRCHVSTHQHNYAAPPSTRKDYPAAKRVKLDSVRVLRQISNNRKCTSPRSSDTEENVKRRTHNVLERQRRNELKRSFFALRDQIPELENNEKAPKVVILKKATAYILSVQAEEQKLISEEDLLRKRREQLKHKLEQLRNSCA
Chain of Cellular tumor antigen p53 (Homo sapiens) (P04637 whole entry, looked up): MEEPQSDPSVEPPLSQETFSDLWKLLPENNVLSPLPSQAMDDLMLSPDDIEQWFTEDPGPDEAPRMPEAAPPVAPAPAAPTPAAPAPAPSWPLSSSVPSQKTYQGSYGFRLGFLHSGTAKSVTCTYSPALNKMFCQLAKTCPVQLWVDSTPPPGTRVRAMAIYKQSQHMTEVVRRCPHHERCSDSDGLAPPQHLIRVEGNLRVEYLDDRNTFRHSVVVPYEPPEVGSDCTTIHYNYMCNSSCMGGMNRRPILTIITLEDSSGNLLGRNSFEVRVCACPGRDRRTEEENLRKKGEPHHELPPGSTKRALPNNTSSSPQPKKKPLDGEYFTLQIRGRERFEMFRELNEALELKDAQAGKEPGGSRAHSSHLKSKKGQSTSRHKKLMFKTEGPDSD
Chain of Bile acid receptor (Homo sapiens) (Q96RI1 whole entry, looked up, the tested form may be a part): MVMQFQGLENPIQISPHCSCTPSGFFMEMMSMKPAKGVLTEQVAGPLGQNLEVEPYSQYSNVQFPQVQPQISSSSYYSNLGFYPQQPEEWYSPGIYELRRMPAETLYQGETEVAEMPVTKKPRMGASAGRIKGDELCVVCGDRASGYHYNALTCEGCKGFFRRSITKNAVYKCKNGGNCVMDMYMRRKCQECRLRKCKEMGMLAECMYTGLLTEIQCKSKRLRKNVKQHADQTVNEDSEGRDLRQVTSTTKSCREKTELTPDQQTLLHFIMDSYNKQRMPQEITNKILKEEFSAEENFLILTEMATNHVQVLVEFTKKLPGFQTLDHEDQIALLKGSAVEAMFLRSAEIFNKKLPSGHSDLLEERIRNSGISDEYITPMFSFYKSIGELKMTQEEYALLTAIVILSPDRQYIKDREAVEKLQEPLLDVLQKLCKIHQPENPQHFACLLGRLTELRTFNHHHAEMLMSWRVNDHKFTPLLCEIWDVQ
Chain of Oxysterols receptor LXR-alpha (Homo sapiens) (Q13133 whole entry, looked up): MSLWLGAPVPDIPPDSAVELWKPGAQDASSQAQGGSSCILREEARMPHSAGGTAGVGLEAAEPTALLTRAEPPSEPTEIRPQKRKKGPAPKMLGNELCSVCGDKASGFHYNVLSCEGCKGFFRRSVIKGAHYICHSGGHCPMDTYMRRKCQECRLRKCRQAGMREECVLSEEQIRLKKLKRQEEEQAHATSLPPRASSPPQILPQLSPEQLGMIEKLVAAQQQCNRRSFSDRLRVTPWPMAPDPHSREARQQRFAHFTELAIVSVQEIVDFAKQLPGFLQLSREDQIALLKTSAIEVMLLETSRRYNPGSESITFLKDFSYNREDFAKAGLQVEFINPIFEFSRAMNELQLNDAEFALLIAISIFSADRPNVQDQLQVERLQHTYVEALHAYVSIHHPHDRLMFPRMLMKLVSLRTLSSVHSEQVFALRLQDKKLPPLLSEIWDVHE
Chain of Nuclear respiratory factor 1 (Homo sapiens) (Q16656 whole entry, looked up): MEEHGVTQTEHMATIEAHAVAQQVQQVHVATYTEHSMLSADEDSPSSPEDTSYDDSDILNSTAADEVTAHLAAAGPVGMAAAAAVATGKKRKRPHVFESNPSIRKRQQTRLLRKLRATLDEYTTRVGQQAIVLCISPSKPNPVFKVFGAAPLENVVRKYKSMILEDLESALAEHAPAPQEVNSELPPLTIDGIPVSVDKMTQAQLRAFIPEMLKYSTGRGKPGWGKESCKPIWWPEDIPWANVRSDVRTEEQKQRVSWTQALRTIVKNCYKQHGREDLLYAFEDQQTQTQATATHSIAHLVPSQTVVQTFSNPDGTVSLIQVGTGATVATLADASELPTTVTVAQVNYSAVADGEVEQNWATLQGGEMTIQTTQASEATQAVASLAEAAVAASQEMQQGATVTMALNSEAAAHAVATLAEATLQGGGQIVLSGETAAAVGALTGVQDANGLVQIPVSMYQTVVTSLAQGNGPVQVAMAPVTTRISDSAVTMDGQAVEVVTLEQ
Chain of Oxysterols receptor LXR-beta (Homo sapiens) (P55055 whole entry, looked up, the tested form may be a part): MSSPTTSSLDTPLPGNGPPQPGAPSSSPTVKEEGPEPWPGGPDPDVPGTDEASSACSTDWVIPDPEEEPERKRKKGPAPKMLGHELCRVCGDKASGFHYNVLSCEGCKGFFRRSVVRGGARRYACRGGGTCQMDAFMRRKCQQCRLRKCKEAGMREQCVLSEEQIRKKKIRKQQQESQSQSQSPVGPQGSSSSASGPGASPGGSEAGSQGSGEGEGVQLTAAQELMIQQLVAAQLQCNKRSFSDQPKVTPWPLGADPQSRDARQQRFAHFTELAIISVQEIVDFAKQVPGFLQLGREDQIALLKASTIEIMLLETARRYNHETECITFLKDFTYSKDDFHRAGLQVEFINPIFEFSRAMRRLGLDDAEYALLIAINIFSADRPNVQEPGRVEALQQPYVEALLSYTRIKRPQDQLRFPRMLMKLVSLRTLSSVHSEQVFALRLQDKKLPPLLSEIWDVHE
Chain of Glucocorticoid receptor (Homo sapiens) (P04150 whole entry, looked up, the tested form may be a part): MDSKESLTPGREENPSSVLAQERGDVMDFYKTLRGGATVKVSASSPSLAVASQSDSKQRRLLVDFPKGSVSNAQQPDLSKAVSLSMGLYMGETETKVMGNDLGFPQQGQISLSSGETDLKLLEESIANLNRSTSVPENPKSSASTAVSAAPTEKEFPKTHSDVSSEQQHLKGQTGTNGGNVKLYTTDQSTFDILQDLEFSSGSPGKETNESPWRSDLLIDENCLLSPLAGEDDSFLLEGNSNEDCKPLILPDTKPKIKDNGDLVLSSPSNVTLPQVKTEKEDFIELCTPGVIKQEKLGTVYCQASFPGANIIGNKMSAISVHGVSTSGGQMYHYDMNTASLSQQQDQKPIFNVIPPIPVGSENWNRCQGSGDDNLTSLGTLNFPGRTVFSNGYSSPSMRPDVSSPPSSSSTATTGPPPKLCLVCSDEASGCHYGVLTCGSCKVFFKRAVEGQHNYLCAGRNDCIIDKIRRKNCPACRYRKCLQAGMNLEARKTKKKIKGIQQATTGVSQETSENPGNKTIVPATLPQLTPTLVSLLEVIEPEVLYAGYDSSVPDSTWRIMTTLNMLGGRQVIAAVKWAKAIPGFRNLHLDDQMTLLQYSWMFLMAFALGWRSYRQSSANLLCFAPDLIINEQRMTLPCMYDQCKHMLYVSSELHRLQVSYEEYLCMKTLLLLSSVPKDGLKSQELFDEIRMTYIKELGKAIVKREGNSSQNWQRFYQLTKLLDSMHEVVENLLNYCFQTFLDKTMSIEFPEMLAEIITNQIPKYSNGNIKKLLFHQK
Chain of Nuclear receptor subfamily 4 group A member 2 (Homo sapiens) (P43354 whole entry, looked up): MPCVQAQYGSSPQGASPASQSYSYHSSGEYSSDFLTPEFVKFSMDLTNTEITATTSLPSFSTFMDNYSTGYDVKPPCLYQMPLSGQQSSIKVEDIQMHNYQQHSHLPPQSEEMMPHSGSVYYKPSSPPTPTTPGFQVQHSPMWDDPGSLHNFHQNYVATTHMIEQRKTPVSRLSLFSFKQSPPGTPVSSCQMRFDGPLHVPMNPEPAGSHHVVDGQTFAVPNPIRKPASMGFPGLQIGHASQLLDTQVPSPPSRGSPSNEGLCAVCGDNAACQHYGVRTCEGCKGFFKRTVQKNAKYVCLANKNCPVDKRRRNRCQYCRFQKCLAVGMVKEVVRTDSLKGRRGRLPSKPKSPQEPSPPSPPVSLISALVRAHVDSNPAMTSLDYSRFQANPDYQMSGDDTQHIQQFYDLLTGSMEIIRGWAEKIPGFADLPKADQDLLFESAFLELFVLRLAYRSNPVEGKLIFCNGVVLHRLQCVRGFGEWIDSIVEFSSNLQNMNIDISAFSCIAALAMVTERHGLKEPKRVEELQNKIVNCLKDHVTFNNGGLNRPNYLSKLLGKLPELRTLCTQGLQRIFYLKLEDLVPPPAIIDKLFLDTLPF

As for `C[Si](C)O[Si](C)C`, the outcome in assay [1], in [2], in [3], in assay [4], in assay [5] and in assay [6] was inactive. Moreover, the outcome in [7], in assay [8], in assay [9], in [10] and in [11] was inactive.

Consider `CCOCOCC`, for which the compound was classed as inactive in assay [1], in [2], in [3], in assay [4], in assay [12] and in [13]. Further, the compound was called inactive in assay [5], in [6], in assay [7], in assay [8], in [9] and in assay [10]. Besides, the result in assay [14] was inactive.

The AC50 is the concentration giving half of the maximal activity seen. As for `CCC(Cc1c(I)cc(I)c(N)c1I)C(=O)O` (centres undefined), the result in [1], in assay [2], in [3], in [4], in assay [15] and in assay [5] was inactive. Moreover, the result in assay [6], in [7], in assay [9], in assay [14] and in [11] was inactive. Besides, the AC50 was 148 µM (active) in assay [8] and 47 µM (active) in assay [10].

Take `CCc1cccc(C)c1N(C(=O)C(=O)O)C(C)COC` (centres undefined): the compound was classed as inactive in [1], in assay [3], in assay [12], in assay [5], in assay [6] and in assay [7]. Further, the outcome in assay [8], in assay [9], in [10] and in assay [14] was inactive.

For `O=C(O)C(F)(F)C(F)(F)C(F)(F)OC(F)(C(F)(F)F)C(F)(F)F`, the compound was called inactive in assay [1], in [3], in assay [12], in [13], in assay [5] and in assay [6]. For the same compound, the call in assay [7], in [8], in assay [9], in assay [14], in assay [16] and in [17] was inactive. Besides, the outcome in [18] was inactive. In addition, in [10], the AC50 is 113 µM (active).

Turning to `Nc1cc([N+](=O)[O-])cc(Cl)c1O`, the compound was classed as inactive in assay [1], in assay [15], in assay [12], in [5], in [6] and in assay [7]. Further, the outcome in [8], in [9], in [10], in assay [14], in assay [11] and in [16] was inactive. In addition, the result in assay [17] was inactive.
